Source: PubChem BioAssay (EPA / NIEHS)
Calls of active or inactive are those of the source. Rule for the calls: active = hit-call score of the fitted dose curve at least 0.9, where 1 is the maximum; inactive = score below 0.9.

Target: Transcription factor Sp1 (Homo sapiens) (UniProt P08047)
Assay: ATG_Sp1_CIS: Attagene CIS-FACTORIAL HepG2 Assay for human Specificity Protein 1 (Sp1) (AID 2282961)
Settings: HepG2 Sp1 cis-reporter transcription, actives raise or lower the signal
Experimental: ATG_CIS is a cell-based, multiplexed-readout assay that uses HepG2, a human liver cell line, with measurements taken at 24 hours after chemical dosing in a 24-well plate.ATG_Sp1_CIS is one of 52 assay component(s) measured or calculated from the ATG_CIS assay. It is designed to make measurements of mRNA induction, a form of inducible reporter, as detected with fluorescence intensity signals by Reverse transcription polymerase chain reaction (RT-PCR) and Capillary electrophoresis technology.Data from the assay component ATG_Sp1_CIS was analyzed into 1 assay endpoint. This assay endpoint, ATG_Sp1_CIS, was analyzed with bidirectional fitting relative to DMSO as the negative control and baseline of activity. Using a type of inducible reporter, measures of mRNA for gain or loss-of-signal activity can be used to understand the reporter gene at the transcription factor-level as they relate to the gene SP1. Furthermore, this assay endpoint can be referred to as a primary readout, because this assay has produced multiple assay endpoints where this one serves a reporter gene function. To generalize the intended target to other relatable targets, this assay endpoint is annotated to the dna binding intended target family, where the subfamily is zinc finger.
Human liver HepG2 cells are transiently transfected with multiple reporter transcription units (MRTUs) in 6-well plates using FuGene 6 reagent (Roche; 3 ml FuGene/1 mg DNA). The MRTU constructs are regulated by a cis-regulating element (promoter). […] A major difference between the CIS and TRANS system is that in CIS activities of endogenous TFs are measured, whereas the TRANS assay evaluates changes in activities of exogenous, chimeric NR-Gal4 proteins. […] At the end of 24 hour incubation, total RNA was isolated using TriZol reagent (Invitrogen). The isolated RNA is then reverse-transcribed using oligo(dT) primer and Mo-MLV reverse transcriptase (Invitrogen) with DNAse I (Ambion) treatment for 30 min. The one-tenth of the produced cDNA was amplified by PCR using Taq DNA polymerase (Invitrogen) and two reporter sequence-specific primers. The PCR products were fluorescently labeled by primer extension with 6-arboxyfluorescein (6-FAM) 5'-labeled reporter sequence-specific primer (2 min at 95 C, 20 s at 68 C and 10 min at 72 C) and these products were digested with 5U of HpaI (New England Biolabs) for 2h at 37 C. The fragments were purified using Qiaquick PCR columns (Qiagen), analyzed on an ABI 3130xL genetic analyzer (Applied Biosystems) with peak positions identified by using a set of X-rhodamine (ROX)-labeled MapMarker1000 molecular weight standards (BioVentures). The raw capillary electrophoresis data was processed using Attagraph software (Attagene).

Transcription factor Sp1 (Homo sapiens), sequence (P08047 whole entry, looked up): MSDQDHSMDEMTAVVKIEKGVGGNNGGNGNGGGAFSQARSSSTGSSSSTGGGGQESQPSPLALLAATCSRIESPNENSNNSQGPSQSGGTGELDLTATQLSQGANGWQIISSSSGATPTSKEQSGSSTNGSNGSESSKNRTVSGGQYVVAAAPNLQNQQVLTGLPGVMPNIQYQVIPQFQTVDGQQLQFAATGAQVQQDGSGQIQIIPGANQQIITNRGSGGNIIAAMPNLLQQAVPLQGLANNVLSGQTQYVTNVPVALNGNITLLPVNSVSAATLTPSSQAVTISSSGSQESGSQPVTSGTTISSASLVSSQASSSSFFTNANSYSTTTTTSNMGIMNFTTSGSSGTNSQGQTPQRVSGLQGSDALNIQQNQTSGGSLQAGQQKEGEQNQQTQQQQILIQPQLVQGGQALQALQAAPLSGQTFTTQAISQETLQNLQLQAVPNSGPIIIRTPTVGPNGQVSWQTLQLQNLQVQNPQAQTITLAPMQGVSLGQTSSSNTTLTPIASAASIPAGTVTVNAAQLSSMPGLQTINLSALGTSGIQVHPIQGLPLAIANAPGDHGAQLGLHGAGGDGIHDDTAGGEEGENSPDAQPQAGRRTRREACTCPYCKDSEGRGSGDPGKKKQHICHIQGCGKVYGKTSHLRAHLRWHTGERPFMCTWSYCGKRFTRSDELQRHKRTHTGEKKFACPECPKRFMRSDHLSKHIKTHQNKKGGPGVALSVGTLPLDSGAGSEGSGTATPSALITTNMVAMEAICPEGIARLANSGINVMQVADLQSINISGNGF

SMILES	outcome	AC50
Cc1cc(C)cc(C)c1	inactive	–
CCCCCCCCBr	inactive	–
O=S1(=O)OC(c2cc(Br)c(O)c(Br)c2)(c2cc(Br)c(O)c(Br)c2)c2ccccc21	inactive	–
C1CCC(C2CCCCC2)CC1	inactive	–
O=S(=O)(F)C(F)(F)C(F)(F)C(F)(F)C(F)(F)F	inactive	–
Oc1ccc(Cc2ccc(O)cc2)cc1	inactive	–
CCC(C)(C#N)N=NC(C)(C#N)CC (stereo not given)	inactive	–
CCCCCCCCCCCCc1cccc(S(=O)(=O)O)c1	inactive	–
CC(C)[C@@H](Nc1ccc(C(F)(F)F)cc1Cl)C(=O)OC(C#N)c1cccc(Oc2ccccc2)c1 (stereo not given in full)	inactive	–
C=CC(=O)[O][Sn]([CH2]CCC)([CH2]CCC)[CH2]CCC	–	0.504 µM (active)
O=C(NC(=O)c1c(F)cccc1F)Nc1cc(Cl)c(Oc2ncc(C(F)(F)F)cc2Cl)c(Cl)c1	inactive	–
OCCN(CCO)CCO	inactive	–
c1ccc(-c2cccc(-c3ccccc3)c2)cc1	inactive	–
Cc1ccccc1OP(=O)(Oc1ccccc1)Oc1ccccc1	inactive	–
O=CCCl	inactive	–
CCN(CC)C(=O)C(Cl)=C(C)OP(=O)(OC)OC	inactive	–
Brc1ccc(Oc2c(Br)cc(Br)cc2Br)c(Br)c1	inactive	–
CC(C)(C1CCC(O)CC1)C1CCC(O)CC1 (stereo not given)	inactive	–
Cc1cccc(OP(=O)(Oc2cccc(C)c2)Oc2cccc(C)c2)c1	inactive	–
CCCCCCCCCCCCCl	inactive	–

SMILES	outcome	AC50
BrCc1ccc(Br)cc1	inactive	–
Cc1cc(SCc2sc(-c3ccc(C(F)(F)F)c(F)c3)nc2C)ccc1OCC(=O)O	inactive	–
O=C(Nc1ccc(Br)cc1)c1cc(Br)cc(Br)c1O	inactive	–
CCCCCCCCCCCCCCC(Br)C(=O)O (stereo not given)	inactive	–
C=CCOC(N)=O	inactive	–
O=C/C(Cl)=C(/Cl)C(=O)O	inactive	–
Cc1cc(C(F)(C(F)(F)F)C(F)(F)F)ccc1NC(=O)c1cccc(I)c1C(=O)NC(C)(C)CS(C)(=O)=O	inactive	–
O=C(CCl)NCO	inactive	–
C[CH2][Hg][S]c1ccccc1C(=O)O	–	1.51 µM (active)
CCOC(=O)OC1=C(c2cc(C)ccc2C)C(=O)NC12CCC(OC)CC2 (stereo not given)	inactive	–
Cc1cccc(C)c1NC(=O)CN1CCCC1=O	inactive	–
Clc1cnc(Oc2ccc(Oc3ncc(Cl)cc3Cl)cc2)c(Cl)c1	inactive	–
Cc1cccc(N=Nc2ccc(N(C)C)cc2)c1	inactive	–
Nc1ccc(-c2ccccc2)cc1	inactive	–
NC(=O)CCl	inactive	–
N#Cc1cccnc1	inactive	–
COC(F)(C(F)(F)C(F)(F)F)C(F)(C(F)(F)F)C(F)(F)F (stereo not given)	inactive	–
Oc1cc(Cl)c(Cl)cc1Cl	–	58.2 µM (active)
BrCCCCBr	inactive	–
ClCc1ccccc1Cl	–	100 µM (active)
